# Measurements: PubChem BioAssay (NCI)
# Compounds without any hit were thinned out: in the full panel of roughly 83,000, 20% have a hit.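 Activity criterion: percent growth below 10, measured after cells in 96-well plates were exposed to a single compound concentration for 48 hours.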 Unmarked numbers belong to inactive results. Active and inactive are the calls of the source.
# Tests used:
# Test in all cases: NCI-60 one-dose screen, 48 h (100 = growth as untreated, 0 = no growth, -100 = all killed)
# Settings in all cases: 10 µM unless noted
# HCT-15 colon = system: HCT-15 colon
# HT29 colon = system: HT29 colon
# SNB-75 CNS = system: SNB-75 CNS
# SNB-19 CNS = system: SNB-19 CNS
# U251 CNS = system: U251 CNS
# PC-3 prostate = system: PC-3 prostate
# SK-MEL-5 melanoma = system: SK-MEL-5 melanoma
# UACC-62 melanoma = system: UACC-62 melanoma
# LOX IMVI melanoma = system: LOX IMVI melanoma
# SK-MEL-28 melanoma = system: SK-MEL-28 melanoma
# SK-MEL-2 melanoma = system: SK-MEL-2 melanoma
# SN12C renal = system: SN12C renal
# UO-31 renal = system: UO-31 renal
# TK-10 renal = system: TK-10 renal
# ACHN renal = system: ACHN renal
# CAKI-1 renal = system: CAKI-1 renal
# A498 renal = system: A498 renal
# CCRF-CEM leukemia = system: CCRF-CEM leukemia
# MOLT-4 leukemia = system: MOLT-4 leukemia
# EKVX NSCLC = system: EKVX NSCLC
Compound,growth (HCT-15 colon),growth (HT29 colon),growth (SNB-75 CNS),growth (SNB-19 CNS),growth (U251 CNS),growth (PC-3 prostate),growth (SK-MEL-5 melanoma),growth (UACC-62 melanoma),growth (LOX IMVI melanoma),growth (SK-MEL-28 melanoma),growth (SK-MEL-2 melanoma),growth (SN12C renal),growth (UO-31 renal),growth (TK-10 renal),growth (ACHN renal),growth (CAKI-1 renal),growth (A498 renal),growth (CCRF-CEM leukemia),growth (MOLT-4 leukemia),growth (EKVX NSCLC) [%]
O=C(C[C@]1(O)C(=O)Nc2ccc(Br)cc21)c1ccco1,105%,101%,96.1%,95.6%,100%,92.6%,93.3%,90.7%,89.9%,117%,94.5%,90%,75.4%,125%,109%,93.4%,103%,104%,102%,
Cc1nc2sc(C(=O)Nc3ccccn3)c(N)c2cc1C(C)O (stereo not drawn),36.4%,27.4%,89.3%,64.7%,48.8%,72.7%,45%,42.7%,67.1%,67.4%,53.9%,93.7%,78.4%,79.4%,89%,85.5%,,49.6%,64.1%,
COC12C=C/C(=C(/C(=O)OCc3csc(SC)n3)C(=O)CCCCCCCCC3(OC)C=C/C(=C(/C(=O)OCc4cnc(SC)s4)C(=O)CCCCCCCC1)O3)O2 (stereo not drawn),76.8%,27.5%,98.3%,47.3%,36.9%,27.4%,11.3%,6.98% (active),-22.9% (active),36.3%,55.8%,28.9%,43.5%,47.6%,6% (active),68%,34.9%,14.6%,1.34% (active),
COc1ccc(-c2cc(C(=O)N3N=C(c4ccc(N)cc4)CC3c3ccc(Cl)cc3)c3ccccc3n2)cc1 (stereo not drawn),21.4%,-11.7% (active),5.79% (active),48.3%,15.2%,26.1%,25.9%,38.3%,33%,63.4%,20.1%,41%,45.3%,,43.6%,28.3%,-1.93% (active),16.5%,,
CCOC(=O)/C=C1\S/C(=N\Nc2cc(=O)[nH]c3ccc(Br)cc23)N(c2ccccc2)C1=O,42.3%,104%,80.4%,90.4%,77.1%,44.1%,98.3%,78.6%,90.6%,95.3%,,78.9%,60.1%,90.8%,73%,69.9%,95.6%,10.5%,21.4%,97.2
COc1cc2c(cc1OCCCN1CCN(C(=S)SCCC(C#N)(c3ccccc3)c3ccccc3)CC1)N=C[C@@H]1CCCN1C2=O,-89.5% (active),-89.3% (active),-91.5% (active),-44.4% (active),-95.7% (active),-34.9% (active),-100% (active),-72% (active),-100% (active),-82.6% (active),-80% (active),-43.9% (active),4.62% (active),-59.7% (active),-46.1% (active),-44.1% (active),-100% (active),-35% (active),-8.92% (active),
CC[C@@H](C(=O)[C@@H](C)[C@@H](O)[C@H](C)[C@@H]1O[C@@H]([C@@H](CC)C(=O)ONC(=O)c2ccccc2O)CC[C@@H]1C)C1O[C@]2(C=CC(=O)[C@]3(CC[C@@](C)([C@H]4CC[C@](O)(CC)[C@H](C)O4)O3)O2)[C@H](C)C[C@@H]1C (stereo partly drawn),44.5%,33.9%,64.3%,48.4%,32.1%,31.3%,11%,63.3%,45.4%,73.3%,,24.1%,36.9%,75.8%,50.2%,39.2%,36.4%,36.6%,45.1%,45.2
COc1ccc(C2CC(c3ccccc3)=NN2C(=O)c2cc(OC)c(OC)c(OC)c2)cc1O (stereo not drawn),16.2%,36%,34.7%,47.3%,20.6%,22.5%,22.4%,25.9%,42.9%,64.9%,,37.5%,30.3%,63.2%,37.5%,52.9%,17.3%,17.9%,18.9%,46.7
CCOC(=O)C1=C(c2ccccc2)N=C2N(c3ccccc3)N=C(C(C)=O)N2C1c1ccc(F)cc1 (stereo not drawn),90.8%,109%,89.4%,95.4%,103%,89.4%,97.6%,89.5%,102%,105%,,94.3%,84.3%,104%,96.7%,91.8%,70.4%,95.9%,101%,97
O=S(=O)(NCCNc1nccc(-c2c(-c3ccc(F)c(O)c3)nc3sccn23)n1)c1ccc(Cl)cc1,27%,17.5%,50.2%,46.1%,41.6%,17%,-18.5% (active),-1.12% (active),29.6%,47.6%,,26.3%,11.6%,44.8%,19.8%,19.5%,30.8%,14.2%,,36.6
CSc1nc(-c2ccco2)c(C#N)c(=O)n1C,98.1%,113%,89.3%,93.7%,103%,94.4%,101%,99.5%,97.2%,109%,,110%,112%,104%,100%,89.2%,103%,88.7%,95.1%,98.4
Cc1cccc(NC(=O)Cn2cc(CN3CCN(c4ccnc5cc(Cl)ccc45)CC3)nn2)c1,88.8%,98.5%,75%,89.6%,93%,63.3%,68.8%,73%,81.6%,102%,,93.8%,65.7%,102%,82.9%,72.7%,84.3%,-32.9% (active),5.76% (active),87.7
O=C(Nc1ccccc1O)c1ccc(CNc2ccnc(C(F)(F)F)c2)cc1,67.5%,75.8%,55.9%,68%,60.3%,57.7%,38.1%,32.8%,52.7%,69.9%,52.4%,48.8%,29.2%,96.2%,43%,29.6%,66.4%,-8.29% (active),9.24% (active),
Cc1ccc(O)c(NC(=O)c2cccc(Nc3ccnc(C(F)(F)F)c3)c2)c1,80%,101%,85%,90.5%,83.6%,68%,20.7%,30.8%,66.9%,100%,82.7%,39.9%,29.3%,92.2%,57.8%,41.6%,,-1.16% (active),-4.89% (active),
Cc1c(C(C)(C)O)cn2ncnc(Oc3ccc(NC(=O)Nc4ccc(Cl)c(C(F)(F)F)c4)c(F)c3)c12,55.5%,61.1%,36.5%,53.2%,47%,39.2%,61.4%,72%,59.7%,71.3%,,57.6%,69.9%,85.1%,39.5%,47.9%,29.5%,29.2%,,56.3
O=C(/C=C/c1ccccc1)c1ccc(-n2cc(CN3CCN(c4cc5c(cc4F)c(=O)c(C(=O)O)cn5C4CC4)CC3)nn2)cc1,91.6%,79.2%,72.3%,72%,42.2%,79.3%,77.6%,73.8%,36.2%,88.2%,,45.8%,62.5%,83.3%,93.5%,61.4%,52.2%,64.9%,84.1%,94
